The list is not random: actives were taken first. Their share in the collection is about 19%.
IL-1B inflam inh: inhibitors of inflammasome signaling (IL-1 beta secretion); THP-1 LPS/ATP IL-1B secretion, AlphaLISA, 16 h; hits give low values; activity change, % at 57.5 µM; 360,000 compounds, 4.7% hits; AID 743279; in the data active = activity change below about -50%; inconclusive = mostly about -30% to -49%; also: % is scaled to controls: 0 for no effect and ±100 for the full control effect
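Secreted IL-1B measured by AlphaLISA bead assay after 16 h compound exposure of THP-1 cells; compounds (final up to 57.5 uM) added 1 h before LPS (250 ng/mL) and ATP (1.25 mM) stimulation; lower signal means less secretion.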
TGFb inhibitor: blocks TGF-b signaling | HepG2 CAGA-GFP TGF-b/SMAD3 reporter, GFP fluorescence, 18 h; TGF-beta stimulated, 500 pg/mL final | Potency, µM (top dose mostly 46.1 µM), inactives show top-dose activity, negative = inhibition, actives largely listed as inhibitors | 410,000 compounds, 1.2% hits | AID 588855; also: potency is read from the fitted curve at half-maximal effect; % is scaled to controls: 0 for no effect and ±100 for the full control effect; nearly all actives have a fitted effect of over 65% in size
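Read-out: total well GFP (ex488/em500-530) summed from mean per-cell fluorescence. Cells: HEPG2 CAGA-GFP, 1% FBS DMEM, 18 h at 37 degrees C with 500 pg/mL final TGF-beta. Unstimulated wells served as the full-inhibition control; stimulated DMSO wells = 0%.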
DT40 TDP1 CPT: growth inhibition of DT40 Tdp1-/-;hTDP1 cells with camptothecin (screen for TDP1 inhibitors) | chicken DT40 Tdp1-/-;hTDP1 cells + 20 nM CPT, ATP luminescence, 48 h | Potency, µM (doses to about 46.2 µM), without a hit: top-dose activity change, negative = growth inhibition, most hits filed as inhibitors | AID 686979 | 420,000 compounds, 12% hits; also: potency is read from the fitted curve at half-maximal effect; % is scaled to controls: 0 for no effect and ±100 for the full control effect; nearly all actives have a fitted effect of over 55% in size
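Cell growth measured by CellTiter-Glo luminescence after a minimum 48 h, 37 C compound exposure with 20 nM CPT in Tdp1-knockout DT40 cells stably expressing hTDP1, seeded 400/well; qHTS titration format.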
S-ASM inh: inhibitors of human secretory acid sphingomyelinase. AID 504937. Potency, µM (series often up to 57.5 µM), for the others: top-dose activity change, negative = inhibition, usual class: inhibitors. 340,000 compounds, 0.006% hits. P17405. placental ASM, HMU-PC fluorogenic substrate, 60 min; also: potency is read from the fitted curve at half-maximal effect
Target sequence (P17405 47-631 limits assumed): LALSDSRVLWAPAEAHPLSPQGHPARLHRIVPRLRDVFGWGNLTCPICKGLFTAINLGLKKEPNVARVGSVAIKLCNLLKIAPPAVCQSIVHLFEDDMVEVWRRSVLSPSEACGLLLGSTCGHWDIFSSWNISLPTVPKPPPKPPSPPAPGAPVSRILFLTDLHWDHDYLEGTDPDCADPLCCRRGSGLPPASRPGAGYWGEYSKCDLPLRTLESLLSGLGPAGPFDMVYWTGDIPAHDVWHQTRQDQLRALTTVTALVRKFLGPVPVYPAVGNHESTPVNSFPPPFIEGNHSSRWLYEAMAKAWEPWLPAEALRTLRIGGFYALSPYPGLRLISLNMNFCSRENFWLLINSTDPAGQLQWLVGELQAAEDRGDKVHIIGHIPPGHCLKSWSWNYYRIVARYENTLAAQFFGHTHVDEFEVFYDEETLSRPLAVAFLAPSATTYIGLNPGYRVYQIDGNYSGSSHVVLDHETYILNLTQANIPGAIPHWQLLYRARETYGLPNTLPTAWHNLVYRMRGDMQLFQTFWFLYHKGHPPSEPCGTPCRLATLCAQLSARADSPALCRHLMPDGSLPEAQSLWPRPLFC
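Human placenta-derived ASM preincubated with compound 10 min at room temperature, then reacted with 9 uM (final) fluorogenic HMU-PC substrate for 60 min at 37 C. Stop solution raises pH to 10; fluorescence read at Ex 386/Em 447 nm.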
TDP1 cell noCPT: qHTS for Inhibitors of human tyrosyl-DNA phosphodiesterase 1 (TDP1): qHTS in cells in absence of CPT | DT40 Tdp1-/- hTDP1 cells, no CPT, ATP luminescence, 48 h | Potency, µM (titrated, usually from 46.2 µM), without a hit: at the highest dose activity change, negative = growth inhibition, hits mostly inhibitors | 420,000 compounds, 15% hits; also: potency is read from the fitted curve at half-maximal effect; % is scaled to controls: 0 for no effect and ±100 for the full control effect; nearly all actives have a fitted effect of over 55% in size
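Luminescent ATP content (CellTiter-Glo) served as the growth readout. Knockout chicken DT40 cells expressing human TDP1 were exposed to compounds without camptothecin for a minimum 48 hr at 37 °C.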
HepG2 viability: HepG2 cytotoxicity, counter-screen for TGF-b inhibitors; HepG2 CAGA-GFP viability, ATP luminescence, 18 h; Potency, µM (top dose mostly 46.1 µM), inactives show top-dose activity change, negative = cytotoxicity, actives largely listed as cytotoxic; 410,000 compounds, 0.76% hits; AID 588856; also: potency is read from the fitted curve at half-maximal effect
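CellTiter-Glo luminescence gave cytotoxicity after 18 hours at 37 degrees C. The cells were HepG2 CAGA-GFP in 1% FBS DMEM, stimulated with 500 pg/mL TGF-beta after compound addition. %Activity was normalised to no-cell wells (complete cell-killing) and DMSO (no toxicity), and curves were fitted and classified.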
Starred values were filed as active, the others as inactive; ? = inconclusive; / = no result shown; ! = not confirmed by another sample; [ ] = another dose, or the depositor's remark. Unless noted, calls follow the shape of the dose curve; as a rule, active = well fitted curve in the direction sought with a large enough effect; inconclusive = small, poorly fitted or top-dose-only effect, or another doubt; inactive = no such curve, though single readings can be large; an effect the other way counts as inactive or inconclusive.

SMILES	IL-1B inflam inh	TGFb inhibitor	DT40 TDP1 CPT	S-ASM inh	TDP1 cell noCPT	HepG2 viability
Cc1cc(C)c(NC(=O)c2cc(S(=O)(=O)N3CCCC3)cn2C)c(C)c1	/	-22.2%	-2.4%	/	-25.3%	11.5%
CN1CCc2nc(SCC(=O)Nc3ccc(OC(F)(F)F)cc3)c(C#N)c(-c3cccs3)c2C1	-24.9	-25.9%	14.6µM*	-11.3%	23.1µM*	-6.4%
O=C(C[C@H]1C[C@H](C(=O)N2CCCCC2)[C@@]2(CCc3ccccc3)c3[nH]c4ccc(Cl)cc4c3CCN2C1=O)NCCc1ccccn1	-0.1	-22.6%	?	?	18.4µM*	3.3%
COc1ccc(C(=O)/C=C/Nc2ccc([N+](=O)[O-])cc2)cc1	-11.6	15.7%	-7.5%	5.5%	-1.7%	15.8%
CC(=O)Nc1ccc2ccccc2c1[N+](=O)[O-]	-3.1	31.2%	-3.0%	1.2%	-15.2%	2.4%
Cc1sc2ncn(CC(=O)N(C)c3ccc(Br)cc3)c(=O)c2c1S(=O)(=O)N1CCC(C)CC1	/	-26.9%	?	/	?	-2.1%
O=C(Nc1nnc(-c2ccc3c(c2)CCCC3)o1)C1CCCCC1	-1.8	5.7%	14.6µM*	-4.9%	?	1.2%
CC(C)(C)OC(=O)N1CCCN(C(c2cc3ccccc3o2)c2nnnn2C(C)(C)C)CC1 (stereo not given)	-4.7	/	?	/	?	/
Brc1cccc(/C=N/Nc2nn[nH]n2)c1	-11.2	2.1%	-17.3%	-0.3%	-24.7%	1.8%
COC(=O)[C@]12CCCCC=C1N(CCC1=CCCCC1)C(=O)[C@H](CC(=O)NCCCN1CCCC1=O)C2	8.0	/	?	/	?	/
S=c1nc[nH]c2nc[nH]c12	38.4	2.6%	?	-0.6%	18.8µM*!	1.41µM*!
O=C(COC(=O)c1cc(Cl)cc(Cl)c1)NCc1ccco1	-10.6	-0.2%	5.7%	-5.1%	2.1%	10.6%
COc1ccc(Nc2c(-c3ccc(C)cc3)nc3cnccn23)cc1	19.0	?	?	-18.3%	?	-14.3%
CCc1ccc(NC(=O)c2sc3nc(C)c(Cl)c(C)c3c2N)cc1	/	0.8%	/	/	/	-21.2%
CC(C)C(=O)NC(c1ccc(Cl)cc1Cl)c1ccc2cccnc2c1O (stereo not given)	73.6	?	6.51µM*	-2.7%	5.17µM*	-31.2%
Cc1ccc(S(=O)(=O)N2C[C@H]3N(C(=O)OC(C)C)N(C(=O)OC(C)C)C[C@H](OC(=O)NCC4CCCCC4)[C@@]3(O)C2)cc1	-17.0	?	20.6µM*	/	25.9µM*	-38.7%
O=S(=O)(c1ccc(OC(F)(F)F)cc1)N1CCC(c2nnnn2-c2ccc(F)cc2)CC1	/	-3.5%	0.0%	/	-1.9%	-6.8%
FC(F)(F)c1cccc(Cc2noc(CN3CCCC(CN4CCCC4)C3)n2)c1 (stereo not given)	-11.2	-20.3%	-24.8%	-1.2%	?	-25.0%
O=C(CN1C(=O)NC2(CCCCC2)C1=O)Nc1cccc(S(=O)(=O)N2CCCC2)c1	5.5	0.8%	?	2.7%	-3.8%	11.0%
Cc1ccc(-c2nc(N)sc2-c2ccc(C)cc2)cc1	-24.7	?	?	-14.1%	16.4µM*	-26.7%
CCN1C(C(=O)c2ccccc2)=C(OC(=O)COc2ccccc2)c2ccccc2S1(=O)=O	/	-10.2%	?	/	16.4µM*	-16.4%
COc1ccc(CCN(C)Cc2nc(-c3cnccn3)no2)cc1OC	-12.1	10.1%	-0.1%	4.9%	18.4%	-2.7%
C(=N\Nc1nc(-c2cccnc2)nc2ccccc12)/c1ccccc1	/	-26.4%	?	98.9%	16.4µM*	-14.9%
Cc1ccc(NS(=O)(=O)c2ccc(-n3cccn3)cc2)c(Br)c1	22.6	0.0%	18.4µM*!	/	16.4µM*	-21.9%
CC(C)(C)c1ccc(CN2C3=NCCCN3c3ccccc32)cc1	-54.3*	?	7.31µM*	-0.5%	7.31µM*	15.8µM*
SMILES	IL-1B inflam inh	TGFb inhibitor	DT40 TDP1 CPT	S-ASM inh	TDP1 cell noCPT	HepG2 viability
CCC(C)(C)n1nnnc1C(c1cc2cc(C)ccc2[nH]c1=O)N1CCCC1 (stereo not given)	21.7	-0.1%	-12.9%	12.6%	-12.4%	0.0%
Clc1ccc(-c2csc(=Nc3cccnc3)n2CCCn2ccnc2)cc1Cl	-87.7*	?	23.1µM*	1.7%	14.6µM*	-45.0%
O=C(Nc1nc(-c2ccc(Cl)cc2)cs1)C1CCCO1 (stereo not given)	-69.5*	6.8%	?	-4.4%	23.1µM*	4.7%
O=C(Nc1cc(F)ccc1F)N1CCC(CN2CCCC2)CC1	/	-4.1%	-4.5%	/	-11.2%	1.8%
CC1CCN(C(=O)c2[nH]cnc2C(=O)Nc2ccccc2)CC1	-5.9	-8.2%	-17.8%	0.8%	-18.6%	0.1%
COc1cc(C(=O)OCC(=O)NCCCc2ccccc2)ccc1OCC(C)C	17.3	?	-9.8%	-3.6%	14.4%	-5.0%
C=C1C(=O)C=C[C@]2(C)C[C@@H]3OC(=O)[C@](C)(O)[C@H]3C[C@@H]12	-110.1*	?	1.84µM*	5.8%	1.3µM*	-70.4%
CC(C)OCCCNC(=O)c1cc(S(=O)(=O)N2CCc3ccccc32)cn1C	17.6	-0.6%	-3.2%	-0.3%	-24.0%	-20.1%
Cc1cccc(N2CCN(C(=O)CS(=O)(=O)Cc3nc(-c4ccccc4C)oc3C)CC2C)c1 (stereo not given)	/	11.2µM*	14.6µM*	/	?	-33.7%
CCCCCCCCN1[C@@H](CC(=O)OCC)c2cc(F)ccc2S1(=O)=O	32.5	1.0%	?	-9.4%	?	-12.6%
CCc1ccccc1N1CC(c2nc3ccccc3n2CCOc2ccc(Cl)c(C)c2)CC1=O (stereo not given)	/	11.2µM*	10.3µM*	/	20.6µM*	10µM*
CN(C)c1ccc(CNC(=O)C2Cc3c(-c4ccccc4Oc4ccccc4)ccnc3O2)cc1 (stereo not given)	-7.8	?	?	/	?	-29.7%
COc1cc2c(cc1NC(=O)COc1ccc(Br)c(C)c1)oc1ccccc12	/	33.9%	1.0%	/	1.5%	4.7%
O=C(NCC1CCC2(CCN(Cc3c[nH]c4ccccc34)CC2)O1)C1CCOCC1 (stereo not given)	/	/	-7.9%[9.04 µM]	/	-10.6%	/
O=C(C[n+]1cccc(Br)c1)c1ccc2c(c1)CCCC2	/	-10.3%	?	/	?	-25.2%
COc1ccc(C/C(C)=N/NS(=O)(=O)c2ccc(Br)cc2)cc1	11.2	1.0%	-16.0%	1.6%	9.3%	1.2%
